Experiment [1] in a line: wild-type E. coli growth inhibition versus h38 humanized strain – h38 mutant RFP, wild-type GFP, cherry-pick, dose response (AID 977622). The note with it: activity change: E. coli mixed culture, total growth OD600 at 50 uM, at 50 µM.
The test system of experiment [2] is E. coli h38 humanized mutant ribosome RFP fluorescence, mixed culture, 24 h. Described as above. The conditions noted are these: h38 mutant RFP at 50 uM; at 50 µM.

In PubChem BioAssay AID977622 (Broad Institute, 2014) one finds activity change and outcome data, which are given here for 21 compounds.

Out of some 1,900 compounds screened, fewer than 10 were called active. About 39% were inconclusive and are not listed.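 Rule for the calls: active = Green signal of the normal strain falls at least twice as much as red signal of the resistant mutant, with overall culture growth loss under a set limit; inconclusive = no clear call, values can overlap the other calls; inactive = the rest.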 The list is a sample of the results.

On to `O=C(CCc1nc2ccccc2s1)OCC(=O)c1ccccc1`, for which, in experiment [1], the activity change was determined as 6.3% and the call was inactive. In addition, the activity change in experiment [2] was -0.655%.

As to `Cc1ccc2nc(N(CCN(C)C)C(=O)C3CCN(S(=O)(=O)c4cccs4)CC3)sc2c1`, in experiment [1], the activity change was -21.5% and the compound was called inactive.

For the compound `Cc1cccc(-c2ccc([C@@H]3[C@@H](CO)N4CCCCN(S(=O)(=O)c5ccccc5C)C[C@@H]34)cc2)c1`, in experiment [1], the activity change is -8.54% and the call was inactive. In addition, the activity change in experiment [2] came to 21%.

Regarding `COc1ccc(C#Cc2ccc([C@H]3[C@@H](CO)N4CCCCN(C(=O)Nc5cccc(F)c5)C[C@H]34)cc2)cc1`, the activity change is -17.6% in experiment [1] and 73.7% in experiment [2]. Also, in experiment [1], the result was inactive.

For `Cc1cc(C)n(CC(O)COc2ccc3ccccc3c2)n1` (stereo unspecified), in experiment [1], the activity change came out at 4.91% and the outcome was inactive. Moreover, the activity change in experiment [2] stood at 10.9%.

Regarding `N#Cc1nc(COc2cccc(Cl)c2)oc1N1CCCC1`, in experiment [1], the activity change is -6.55% and the call was inactive.

As for `COc1ccc(CC(=O)NCc2csc(-c3cccs3)n2)cc1OC`, in experiment [1], the activity change is -8.86% and the outcome was inactive. The activity change in experiment [2] is -8.02%.

On to `Cc1ccc(-n2c(SCC(N)=O)nnc2-c2cnccn2)cc1`, for which, in experiment [1], the activity change was -6.07% and the result was inactive. In experiment [2], the activity change is -24.8%.

In the case of `COc1ccc(C)c2sc(N(CCN(C)C)C(=O)c3ccc(S(=O)(=O)N(C)c4ccccc4)cc3)nc12`, in experiment [1], the activity change is -16.8% and the result was inactive. Besides, in experiment [2], the activity change was found to be 11%.

For `CCCc1nc2ccc(Br)cn2c1Cc1cccc(Cl)c1`, in experiment [1], the activity change was -8.44% and the outcome was inactive. Moreover, the activity change in experiment [2] worked out at 4.58%.

As to `CS(=O)(=O)c1ccc(Cl)c(NC(=O)COC(=O)c2c(Cl)cccc2Cl)c1`, in experiment [1], the activity change is -7.03% and the outcome was inactive. The activity change in experiment [2] was -3.81%.

For the compound `COc1ccc(Cc2c(-c3cccc(Cl)c3)nc3ccc(Cl)cn23)c(C)c1`, in experiment [1], the activity change was -9.93% and the outcome was inactive. The activity change in experiment [2] is 1.24%.

`OC1CCN(c2c3c(nc4cc(-c5cccc(F)c5)nn24)CCCC3)CC1`: the activity change in experiment [1] is -19%; in experiment [2], -5.04%. For the same compound, the call in experiment [1] was inactive.

On to `CN(Cc1ccccc1NS(=O)(=O)c1ccc(Cl)cc1)C1CCCCC1`, for which the activity change in experiment [1] amounted to 4.68%; in experiment [2], 25.7%. In addition, the outcome in experiment [1] was inactive.

Consider `O=C1c2ccccc2CSc2c(O)cccc21`, for which, in experiment [1], the activity change is -41.7% and the compound was classed as inactive. In addition, the activity change in experiment [2] is -51.2%.

For `CCN(CC)CCNC(=O)c1cc2cc3ccc(OC)cc3nc2o1`, in experiment [1], the activity change was -17.2% and the result was inactive. Moreover, in experiment [2], the activity change is -1.99%.

As to `C[C@H](CO)N1C[C@H](C)[C@@H](CN(C)C(=O)CCCN(C)C)OCCCC[C@H](C)Oc2ccc(NC(=O)Nc3cccc4ccccc34)cc2C1=O`, the activity change in experiment [1] is 1.54%; in experiment [2], -2.48%. In addition, the compound was called inactive in experiment [1].

Regarding `COc1ccccc1NC(=O)COC(=O)Cc1c[nH]c2ccccc12`, the figures for the activity change in experiment [1] and in experiment [2] were -29.2% and -34.7%, respectively. In experiment [1], the compound was called inactive.

With `NC(=O)c1ccsc1NC(=O)COC(=O)Cc1ccc(F)cc1`, in experiment [1], the activity change was -13.5% and the outcome was inactive. Further, the activity change in experiment [2] is -23.2%.

On to `COc1cccc(C(=O)Nc2nnc(S(=O)(=O)N(C)Cc3ccccc3)s2)c1`, for which, in experiment [1], the activity change was -30.6% and the outcome was inactive. Besides, the activity change in experiment [2] was -13.1%.

In the case of `Cc1noc(C)c1NC(=O)Nc1ccc2c(c1)C(=O)N([C@H](C)CO)C[C@@H](C)[C@@H](CN(C)C(=O)Nc1ccc3c(c1)OCO3)OCCCC[C@@H](C)O2`, in experiment [1], the activity change is -6.3% and the compound was called inactive. Also, in experiment [2], the activity change is -16.3%.
